From PubChem BioAssay (Tox21)
Several values for one entry are separate records, joined by “and”; a condition that tells them apart may be missing. Equal values may be shown once. Results filed as inconclusive are left out. Where a call stands in place of a potency, no number is given. More than one record can exist for a structure, and the calls need not agree. Activity calls are given as the source filed them. Unless noted, calls follow the shape of the dose curve; as a rule, active = well fitted curve in the direction sought with a large enough effect in the repeat runs; inconclusive = weak or mixed curves; inactive = no such curve, though single readings can be large; an effect the other way counts as inactive or inconclusive.

What was measured:
[1] = molecular target: Acetylcholinesterase (Homo sapiens) (UniProt P22303); test: Acetylcholinesterase (AChE) small molecule antagonists: enzyme-based qHTS assay (AID 1347397; calls by dose curve; also: nearly all actives have a fitted effect of over 55% in size; also: potency is read from the fitted curve at half-maximal effect); conditions: Potency: AChE enzyme activity inhibition; outcome: AChE enzyme activity inhibition
Chain of Acetylcholinesterase (Homo sapiens) (P22303 whole entry, looked up): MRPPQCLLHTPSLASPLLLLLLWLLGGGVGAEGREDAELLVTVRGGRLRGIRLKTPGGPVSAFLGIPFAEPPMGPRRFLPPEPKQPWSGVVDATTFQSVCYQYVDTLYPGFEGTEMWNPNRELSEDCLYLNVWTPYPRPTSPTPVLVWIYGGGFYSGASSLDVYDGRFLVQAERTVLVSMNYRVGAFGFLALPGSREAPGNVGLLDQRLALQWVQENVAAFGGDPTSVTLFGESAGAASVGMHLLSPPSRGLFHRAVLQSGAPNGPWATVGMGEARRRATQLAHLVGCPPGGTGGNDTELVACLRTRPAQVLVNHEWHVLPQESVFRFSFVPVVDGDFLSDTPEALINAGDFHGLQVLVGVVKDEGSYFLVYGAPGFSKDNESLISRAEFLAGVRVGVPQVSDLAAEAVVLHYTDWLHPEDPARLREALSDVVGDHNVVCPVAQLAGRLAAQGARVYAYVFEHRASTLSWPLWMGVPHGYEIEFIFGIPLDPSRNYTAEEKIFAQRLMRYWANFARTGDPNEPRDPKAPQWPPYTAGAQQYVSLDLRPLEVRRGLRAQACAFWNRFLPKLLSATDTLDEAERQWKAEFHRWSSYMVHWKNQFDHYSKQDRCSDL
Method in brief: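 In this quantitative HTS, compounds from the Tox21 10K collection were preincubated 30 min at ambient temperature with recombinant human AChE dispensed at 50 mU/mL. Hydrolysis of acetylthiocholine was then followed for 10 min by DTNB colour development.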

[2] = molecular target: Acetylcholinesterase (Homo sapiens) (UniProt P22303); test: Acetylcholinesterase (AChE) small molecule antagonists: enzyme-based qHTS assay with human liver microsomes (AID 1347399; calls by dose curve; also: nearly all actives have a fitted effect of over 60% in size); conditions: Potency: qHTS inhibition; outcome: qHTS inhibition
Method in brief: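 Recombinant human AChE (50 mU/mL in the enzyme mix) and human liver microsomes (0.25 mg/mL final) were preincubated with compound and NADPH (0.25 mg/mL final) for 30 min at 37 C. Acetylthiocholine/DTNB was then added; thiocholine was read colorimetrically after 10 min at room temperature.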

[3] = molecular target: Cytochrome P450 2D6 (Homo sapiens) (UniProt P10635); test: Cytochrome P450 Family 2 Subfamily D Member 6 (CYP2D6) small molecule antagonists: luciferase reporter qHTS assay (AID 1671196); also: nearly all actives have a fitted effect of over 50% in size; also: potency is read from the fitted curve at half-maximal effect
Chain of Cytochrome P450 2D6 (Homo sapiens) (P10635 whole entry, looked up): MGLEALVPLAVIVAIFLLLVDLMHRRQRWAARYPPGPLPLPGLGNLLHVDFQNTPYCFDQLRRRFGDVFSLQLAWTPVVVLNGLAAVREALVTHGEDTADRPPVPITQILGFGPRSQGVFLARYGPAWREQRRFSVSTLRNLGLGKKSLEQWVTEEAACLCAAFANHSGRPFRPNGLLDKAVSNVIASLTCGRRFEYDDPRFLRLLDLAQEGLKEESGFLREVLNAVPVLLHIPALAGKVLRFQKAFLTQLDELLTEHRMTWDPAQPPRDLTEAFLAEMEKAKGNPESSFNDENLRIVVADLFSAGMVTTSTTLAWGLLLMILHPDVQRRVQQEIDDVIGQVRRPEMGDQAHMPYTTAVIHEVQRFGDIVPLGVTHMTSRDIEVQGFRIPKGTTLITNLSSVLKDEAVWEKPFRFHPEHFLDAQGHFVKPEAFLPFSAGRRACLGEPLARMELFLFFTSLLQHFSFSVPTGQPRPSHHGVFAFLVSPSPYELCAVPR
Method in brief: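 CYP2D6 activity was followed as luminescence from its luciferin product after a 1 h NADPH-driven reaction at room temperature. Enzyme-substrate mix and compound were pre-incubated for 10 min, and the signal was read 20 min after adding detection reagent.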

[4] = molecular target: Cytochrome P450 2C19 (Homo sapiens) (UniProt P33261); test: Cytochrome P450 Family 2 Subfamily C Member 19 (CYP2C19) small molecule antagonists: luciferase reporter qHTS assay (AID 1671197); also: nearly all actives have a fitted effect of over 65% in size; also: potency is read from the fitted curve at half-maximal effect
Chain of Cytochrome P450 2C19 (Homo sapiens) (P33261 whole entry, looked up): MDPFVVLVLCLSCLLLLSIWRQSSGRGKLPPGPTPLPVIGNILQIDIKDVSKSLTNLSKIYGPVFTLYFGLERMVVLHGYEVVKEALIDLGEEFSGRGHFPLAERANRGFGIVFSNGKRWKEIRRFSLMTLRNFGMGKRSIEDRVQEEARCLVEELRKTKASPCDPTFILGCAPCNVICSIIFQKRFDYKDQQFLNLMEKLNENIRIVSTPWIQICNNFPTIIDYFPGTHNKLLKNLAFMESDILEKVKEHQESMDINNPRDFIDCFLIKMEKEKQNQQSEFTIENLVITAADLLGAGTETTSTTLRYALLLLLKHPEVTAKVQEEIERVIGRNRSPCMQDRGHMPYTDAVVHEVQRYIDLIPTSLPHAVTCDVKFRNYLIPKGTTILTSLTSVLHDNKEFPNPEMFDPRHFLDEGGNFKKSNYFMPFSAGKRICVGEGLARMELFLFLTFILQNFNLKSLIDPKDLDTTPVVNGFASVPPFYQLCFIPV
Method in brief: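 Enzyme-substrate mix with proluciferin substrate (P450-Glo CYP2C19 system) preincubated with compounds 10 min at room temperature; NADPH regeneration solution added, 37C for 1 h; detection reagent stops reaction, luminescence read after 20 min. Ketoconazole positive control.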

[5] = molecular target: Voltage-gated inwardly rectifying potassium channel KCNH2 (Homo sapiens) (UniProt Q12809); test: Human Ether-a-go-go-Related Gene (hERG) channel small molecule antagonists: fluorescence cell-based qHTS assay (AID 1671200); also: nearly all actives have a fitted effect of over 50% in size; also: potency is read from the fitted curve at half-maximal effect
Chain of Voltage-gated inwardly rectifying potassium channel KCNH2 (Homo sapiens) (Q12809 whole entry, looked up): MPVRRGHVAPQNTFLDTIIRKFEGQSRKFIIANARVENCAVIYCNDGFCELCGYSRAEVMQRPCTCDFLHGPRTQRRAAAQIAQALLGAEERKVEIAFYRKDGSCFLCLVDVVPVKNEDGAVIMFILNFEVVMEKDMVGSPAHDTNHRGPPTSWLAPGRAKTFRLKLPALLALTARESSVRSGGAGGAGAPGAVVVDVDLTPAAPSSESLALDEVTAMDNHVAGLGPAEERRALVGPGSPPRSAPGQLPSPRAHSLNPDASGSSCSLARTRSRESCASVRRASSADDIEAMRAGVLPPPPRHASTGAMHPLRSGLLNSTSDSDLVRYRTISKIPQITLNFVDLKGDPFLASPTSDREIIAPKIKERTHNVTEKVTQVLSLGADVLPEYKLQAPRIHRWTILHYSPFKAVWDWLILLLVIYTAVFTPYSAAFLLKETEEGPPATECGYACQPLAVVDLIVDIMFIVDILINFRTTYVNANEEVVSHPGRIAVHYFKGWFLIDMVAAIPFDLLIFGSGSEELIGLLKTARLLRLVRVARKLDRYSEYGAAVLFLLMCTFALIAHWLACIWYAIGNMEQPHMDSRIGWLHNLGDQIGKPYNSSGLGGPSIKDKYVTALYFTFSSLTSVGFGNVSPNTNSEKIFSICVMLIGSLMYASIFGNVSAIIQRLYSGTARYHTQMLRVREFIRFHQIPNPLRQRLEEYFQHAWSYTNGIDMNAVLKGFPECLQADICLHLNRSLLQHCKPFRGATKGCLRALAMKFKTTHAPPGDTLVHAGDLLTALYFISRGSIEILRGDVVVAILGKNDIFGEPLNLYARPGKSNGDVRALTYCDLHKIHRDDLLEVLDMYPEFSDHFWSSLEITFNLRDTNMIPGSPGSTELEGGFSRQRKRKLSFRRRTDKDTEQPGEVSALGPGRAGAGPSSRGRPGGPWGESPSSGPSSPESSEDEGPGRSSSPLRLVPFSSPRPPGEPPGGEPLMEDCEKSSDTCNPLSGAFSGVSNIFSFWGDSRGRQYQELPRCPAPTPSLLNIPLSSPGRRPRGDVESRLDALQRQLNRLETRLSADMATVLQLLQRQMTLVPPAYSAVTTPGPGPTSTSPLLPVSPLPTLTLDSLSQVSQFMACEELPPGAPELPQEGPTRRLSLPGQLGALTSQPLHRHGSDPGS
Method in brief: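 Quantitative HTS in hERG-U2OS cells: thallium entry through the channel reports activity, read as continuous 480/540 nm fluorescence over 2 min after stimulus addition.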

[6] = molecular target: Cytochrome P450 3A4 (Homo sapiens) (UniProt P08684); test: Cytochrome P450 Family 3 Subfamily A Member 4 (CYP3A4) small molecule antagonists: luciferase reporter qHTS assay (AID 1671201); also: series mostly up to about 120 µM; nearly all actives have a fitted effect of over 50% in size
Chain of Cytochrome P450 3A4 (Homo sapiens) (P08684 whole entry, looked up): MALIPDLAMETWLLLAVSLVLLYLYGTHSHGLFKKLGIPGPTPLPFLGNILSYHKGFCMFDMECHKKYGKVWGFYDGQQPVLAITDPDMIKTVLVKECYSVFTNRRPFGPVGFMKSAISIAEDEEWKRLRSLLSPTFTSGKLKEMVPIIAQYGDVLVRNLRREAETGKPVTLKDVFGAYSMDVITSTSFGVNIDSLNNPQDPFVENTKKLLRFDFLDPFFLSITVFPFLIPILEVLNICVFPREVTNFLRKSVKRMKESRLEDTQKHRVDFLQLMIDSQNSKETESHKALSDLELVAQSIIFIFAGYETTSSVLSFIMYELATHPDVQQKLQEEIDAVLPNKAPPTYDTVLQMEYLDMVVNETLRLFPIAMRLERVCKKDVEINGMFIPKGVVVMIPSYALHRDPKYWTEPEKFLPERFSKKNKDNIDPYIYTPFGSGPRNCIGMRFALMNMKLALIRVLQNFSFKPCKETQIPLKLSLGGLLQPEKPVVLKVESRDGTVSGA
Method in brief: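 Inhibition of CYP3A4 is measured as loss of light: the enzyme converts a proluciferin substrate to luciferin, detected luminescently. Reaction ran 1 h at room temperature with NADPH regeneration after a 10 min compound preincubation.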

[7] = molecular target: Cytochrome P450 2C9 (Homo sapiens) (UniProt P11712); test: Cytochrome P450 Family 2 Subfamily C Member 9 (CYP2C9) small molecule antagonists: luciferase reporter qHTS assay (AID 1671198); also: nearly all actives have a fitted effect of over 50% in size; also: potency is read from the fitted curve at half-maximal effect
Chain of Cytochrome P450 2C9 (Homo sapiens) (P11712 whole entry, looked up): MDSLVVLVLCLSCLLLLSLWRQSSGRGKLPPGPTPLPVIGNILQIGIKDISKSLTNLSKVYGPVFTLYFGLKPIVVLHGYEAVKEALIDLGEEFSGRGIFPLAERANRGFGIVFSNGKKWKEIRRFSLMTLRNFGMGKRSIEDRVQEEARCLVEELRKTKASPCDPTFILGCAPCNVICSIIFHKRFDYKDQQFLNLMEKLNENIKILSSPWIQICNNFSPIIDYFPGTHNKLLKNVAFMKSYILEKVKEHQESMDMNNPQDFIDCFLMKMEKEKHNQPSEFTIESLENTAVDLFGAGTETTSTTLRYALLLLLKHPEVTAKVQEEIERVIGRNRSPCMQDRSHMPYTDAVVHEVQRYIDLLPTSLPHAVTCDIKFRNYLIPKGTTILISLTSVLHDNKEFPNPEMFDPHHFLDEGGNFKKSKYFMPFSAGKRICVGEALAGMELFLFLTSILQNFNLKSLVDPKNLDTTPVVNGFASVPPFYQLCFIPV
Method in brief: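 P450-Glo proluciferin substrate with CYP2C9 enzyme; 10 min RT preincubation, then NADPH regeneration 1 h at 37C; luciferin detection reagent 20 min RT, luminescence in relative luminescence units.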

[8] = molecular target: Cytochrome P450 1A2 (Homo sapiens) (UniProt P05177); test: Cytochrome P450 Family 1 Subfamily A Member 2 (CYP1A2) small molecule antagonists: luciferase reporter qHTS assay (AID 1671199); also: nearly all actives have a fitted effect of over 50% in size; also: potency is read from the fitted curve at half-maximal effect
Chain of Cytochrome P450 1A2 (Homo sapiens) (P05177 whole entry, looked up): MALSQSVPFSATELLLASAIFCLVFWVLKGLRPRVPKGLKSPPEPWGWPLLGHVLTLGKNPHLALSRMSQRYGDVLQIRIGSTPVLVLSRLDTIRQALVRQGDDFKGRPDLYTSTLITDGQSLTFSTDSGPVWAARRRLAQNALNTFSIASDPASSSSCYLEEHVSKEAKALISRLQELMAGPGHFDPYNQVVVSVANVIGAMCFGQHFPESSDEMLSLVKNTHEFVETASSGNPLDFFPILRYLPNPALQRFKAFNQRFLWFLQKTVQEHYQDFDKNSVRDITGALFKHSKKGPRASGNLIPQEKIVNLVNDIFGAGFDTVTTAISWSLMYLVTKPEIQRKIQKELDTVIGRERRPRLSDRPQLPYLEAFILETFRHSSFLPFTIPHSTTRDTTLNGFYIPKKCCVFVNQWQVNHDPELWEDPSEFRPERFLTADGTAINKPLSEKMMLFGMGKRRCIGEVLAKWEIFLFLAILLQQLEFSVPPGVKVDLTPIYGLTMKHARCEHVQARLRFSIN
Method in brief: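 Luminescence from luciferin formed by CYP1A2 from a proluciferin substrate, read 20 min after detection reagent. Compound was pre-incubated 10 min with enzyme-substrate, and reaction started with NADPH regeneration solution for 1 h at room temperature; furafylline control.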

[9] = molecular target: Acetylcholinesterase (Homo sapiens) (UniProt P22303); test: Acetylcholinesterase (AChE) small molecule antagonists: fluorescence cell-based qHTS assay (AID 1347398; calls by dose curve; also: nearly all actives have a fitted effect of over 50% in size); conditions: Potency: AChE activity; outcome: AChE activity
Method in brief: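 Cells (SH-SY5Y) attached overnight, were dosed with compound or DMSO vehicle for 30 min at 37 C, and then incubated 40 min at room temperature with acetylthiocholine and Thiolite Green; green fluorescence indexed AChE activity.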

| SMILES | Potency [1] | Potency [2] | Potency [3] | Potency [4] | Potency [5] | Potency [6] | Potency [7] | Potency [8] | Potency [9] |
| --- | --- | --- | --- | --- | --- | --- | --- | --- | --- |
| CCN[C@H](C)Cc1cccc(C(F)(F)F)c1 | inactive | inactive | 2.24 µM (active) | inactive | inactive | inactive |  |  |  |
| O=C(O)CBr | inactive | inactive | inactive | inactive | inactive | inactive | inactive | inactive |  |
| CC(Cc1ccccc1)NCCn1cnc2c1c(=O)n(C)c(=O)n2C (stereo unspecified) | inactive | inactive | 4.96 µM (active) |  | inactive |  | inactive | inactive |  |
| C=C(C)[C@H]1CN[C@H](C(=O)O)[C@H]1CC(=O)O | inactive | inactive | inactive | inactive | inactive | inactive | inactive | inactive |  |
| C=C(Cl)CCl | inactive | inactive | inactive |  | inactive | inactive | inactive | inactive |  |
| O=c1[nH]oc2c1CCNC2 | inactive | inactive | inactive | inactive | inactive | inactive | inactive | inactive |  |
| CS(=O)(=O)c1ccc(C(=O)C2C(=O)CCCC2=O)c(Cl)c1COCC(F)(F)F | inactive | inactive | inactive |  | inactive |  | 6.33 µM (active) | inactive |  |
| O=C1CCCCC1Cl (stereo unspecified) | inactive | inactive | inactive |  | inactive | inactive | inactive | 36 µM (active) |  |
| ClC(Cl)(Cl)Cl | inactive | inactive | inactive |  | inactive |  | inactive |  |  |
| CCCCCCCCBr | inactive | inactive | inactive |  | inactive | inactive | inactive |  |  |
| Clc1ccc(C(Cl)(Cl)Cl)cn1 | inactive | inactive | inactive | inactive | inactive |  | inactive | 7.96 µM (active) |  |
| COc1ccc(C=O)cc1O | inactive | inactive | inactive |  |  | inactive | inactive |  |  |
| C[C@H](CN1CCOCC1)C(C(=O)N1CCCC1)(c1ccccc1)c1ccccc1 | inactive | inactive | 43.3 µM (active) |  |  |  |  | inactive |  |
| CC[C@@H](CO)NC(=O)[C@@H]1C=C2c3cccc4c3c(cn4C)C[C@H]2N(C)C1 | 4.36 µM (active) | inactive | 6.92 µM (active) | inactive | inactive |  |  |  |  |
| Nc1c(Cl)c(F)nc(OCC(=O)O)c1Cl | inactive | inactive | inactive |  | inactive |  | inactive |  |  |
| CC(C)[N+](C)(CCC(C(N)=O)(c1ccccc1)c1ccccc1)C(C)C | inactive | inactive | 0.776 µM (active) | inactive | inactive |  | 38.9 µM (active) |  |  |
| O=C1C2CC=CCC2C(=O)N1SC(Cl)(Cl)Cl (stereo unspecified) | inactive | inactive | 78.3 µM (active) | 39.8 µM (active) and 8.79 µM (active) | inactive and 48.2 µM (active) | inactive | 31.6 µM (active) and 4.94 µM (active) | 31.6 µM (active) and 22.1 µM (active) |  |
| CC1N=C(N)OC1c1ccccc1 (stereo unspecified) | inactive | inactive | 9.81 µM (active) | inactive | inactive | inactive |  | inactive |  |
| CCC(=O)c1ccc(Cl)cc1 | inactive |  |  |  | inactive |  | inactive | inactive | inactive |
| CCC1(c2ccccc2)CCC(=O)NC1=O (stereo unspecified) | inactive | inactive | inactive | 38.9 µM (active) |  | inactive | inactive | inactive |  |
